Reference: PubChem BioAssay (NCI)
Compounds without any hit were thinned out: in the full panel of roughly 83,000, 20% have a hit.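 Single-dose data. Exposure time 48 hours. Values below 10 considered active.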 Values without a mark were called inactive. Active and inactive are the calls of the source.

How the values were obtained:
Assay in all cases: NCI-60 one-dose screen, 48 h (100 = growth as untreated, 0 = no growth, -100 = all killed)
Details in all cases: 10 µM unless noted
SK-MEL-2 melanoma = tested on: SK-MEL-2 melanoma
SN12C renal = tested on: SN12C renal
UO-31 renal = tested on: UO-31 renal
TK-10 renal = tested on: TK-10 renal
ACHN renal = tested on: ACHN renal
CAKI-1 renal = tested on: CAKI-1 renal
A498 renal = tested on: A498 renal
MOLT-4 leukemia = tested on: MOLT-4 leukemia
SR leukemia = tested on: SR leukemia
RPMI-8226 leukemia = tested on: RPMI-8226 leukemia
OVCAR-8 ovarian = tested on: OVCAR-8 ovarian
OVCAR-5 ovarian = tested on: OVCAR-5 ovarian
SK-OV-3 ovarian = tested on: SK-OV-3 ovarian
IGROV1 ovarian = tested on: IGROV1 ovarian
OVCAR-3 ovarian = tested on: OVCAR-3 ovarian
NCI/ADR-RES ovarian = tested on: NCI/ADR-RES ovarian
OVCAR-4 ovarian = tested on: OVCAR-4 ovarian
HS 578T breast = tested on: HS 578T breast
CCRF-CEM leukemia = tested on: CCRF-CEM leukemia

SMILES | growth (SK-MEL-2 melanoma) | growth (SN12C renal) | growth (UO-31 renal) | growth (TK-10 renal) | growth (ACHN renal) | growth (CAKI-1 renal) [%] | growth (A498 renal) [%] | growth (MOLT-4 leukemia) | growth (SR leukemia) | growth (RPMI-8226 leukemia) | growth (OVCAR-8 ovarian) | growth (OVCAR-5 ovarian) | growth (SK-OV-3 ovarian) | growth (IGROV1 ovarian) | growth (OVCAR-3 ovarian) | growth (NCI/ADR-RES ovarian) [%] | growth (OVCAR-4 ovarian) | growth (HS 578T breast) [%] | growth (CCRF-CEM leukemia)
NC(CC(N)C(=O)O)C(=O)O (stereo not drawn) | 98.6% | 93.8% | 94.8% | 110% | 95.7% | 97 | 108 | 107% | 89.9% | 98.6% | 100% | 97% | 111% | 108% | 107% | 107 |  |  | 
Cc1nc2sccn2c1-c1csc(Nc2ccccc2Cl)n1 | 33.9% | 57.1% | 42.4% | 61% | 58.9% | 34.6 | 31.5 | 17% |  | 38.9% | 53% | 54.9% | 75.9% | 60.5% | 47.7% | 21.6 | 47.3% | 76.7 | 
CCCCCCCCCCCCOB(OCCCCCCCCCCCC)OCCCCCCCCCCCC | 108% | 95.8% | 91.8% | 101% | 109% | 104 |  | 95.2% | 89.8% | 95.8% | 101% | 110% | -1.64% (active) | 107% | 74.3% | 97.6 | 121% | 107 | 95.3%
O=C(CNC1CCCCC1)Nc1ccc(-c2nc3ccccc3s2)cc1 | 105% | 86.7% | 56.5% | 103% | 99.1% | 86 |  | 54.1% | 9.67% (active) | 77.6% | 99.3% | 94.7% | 90.8% | 100% | 94% | 89 | 84.4% | 84.3 | 77.3%
COc1ccc(-c2nc3sccn3c2-c2ccnc(NCCCNS(=O)(=O)c3ccc(C)cc3)n2)cc1 | 25.9% | 36.3% | 15.5% | 66% | 22.4% | 42.1 |  | 24.6% | 33.1% | 23.2% | 25% | 93.4% | 56.1% | 33.9% | 45.4% | 20.8 | 42.9% | 66.2 | 18.9%
O=c1c2cccc3c(Nc4ccc(F)cc4)ccc(c32)c2nc3ccccc3n12 | 103% | 87.8% | 49.2% | 75.3% | 87.9% | 79.9 | 66.2 | 89.9% |  | 57.4% | 89.3% | 84.8% |  |  | 94% | 91.4 | 76% | 73.6 | 
O=C(CCCn1c(=O)c2sc3ccccc3c2n2nnc(-c3ccccc3)c12)NCCc1cnc[nH]1 | -49.2% (active) | -78% (active) | -79.3% (active) | -62.4% (active) | -37.9% (active) | 14.9 | 95.6 | 73.3% | 84.2% |  | -28.5% (active) | -78.9% (active) | 75.3% |  | -47.6% (active) |  | -54.5% (active) | 90.6 | 
Cc1cc(N/C=c2\sc3ncnn3c2=O)no1 | 101% | 95.5% | 91.5% | 109% | 106% | 101 |  | 104% | 74.8% | 92.5% | 101% | 108% | 105% | 94.4% | 95.8% | 99.1 | 106% | 98.9 | 123%
CCN(C(=O)c1cc2ncccc2[nH]1)[C@H]1CCC[C@@H](NCc2cccc(F)c2)C1 | 105% | 95.3% | 74.3% | 92.6% | 102% | 101 |  | 95.9% | 99.6% | 91.8% | 103% | 81.6% | 103% | 91.1% | 95.7% | 89.1 | 104% | 109 | 128%
COc1cc(NCCCN=C(N)NC(N)=NC(C)C)c2ncccc2c1 | 16.2% | 38.1% | 69.1% | 107% | 94% | 94.7 | 120 | 57.7% | 75.2% | 52.5% | 88.5% | 57.6% | 93.7% |  | 8.99% (active) | 98.8 | 11.3% |  | 
C=C1C(=O)O[C@H]2[C@H](O)[C@@H](C)CCC/C(C)=C/CC[C@@]3(C)O[C@@H]3C[C@@H]12 | 90.4% | 91.2% | 77.4% | 81% | 96% | 74.8 | 91.8 | 78.6% | 94.3% | 99.8% | 88.7% | 95.8% |  |  | 72.6% | 97.6 | 103% | 98.4 | 
O=C(NCCCN1CCN(CCCNC(=O)C2CCCCC2)CC1)C1CCCCC1 | 98% | 97.1% | 85.7% | 113% | 99.5% | 87.2 | 105 | 94.1% |  | 93.3% | 101% | 104% | 91.6% | 104% | 99.3% | 112 | 102% | 102 | 
COc1ccc(C(=O)/C=C/c2cccc([N+](=O)[O-])c2)c(OC)c1 | 72.4% | 8.76% (active) | -13% (active) | 50% | -43.5% (active) | 24.8 |  | 7.24% (active) | 4.78% (active) | -16.8% (active) | 18.2% | 41.9% | 77% | 7% (active) | 18.6% | 11.2 | 26.6% | 74.6 | 5.85% (active)
CCCC(C(=O)OCC)C(C)OC(=O)OCC (stereo not drawn) | 94.7% | 101% | 80.1% | 98% | 107% | 96.3 | 118 | 89.8% | 87.6% | 101% | 96.4% | 108% | 95.5% | 115% | 103% | 105 | 108% |  | 
O=c1oc2cc(OS(=O)(=O)c3ccc(F)cc3)ccc2c2c1CCCCC2 | 72% | 70.1% | 50.2% | 89.6% | 84.9% | 86.7 | 83.4 | 63.8% | 53.7% |  | 77.6% | 66.2% | 95.9% | 95.2% | 77.8% |  | 58.1% |  | 
COc1cc(NC(=O)c2cc3ccccc3nc2Nc2ccc(F)cc2)cc(OC)c1OC | 63.4% | 62.3% | 46.7% | 65.3% | 42.9% | 52.4 |  | 12.4% | 35.7% | 29.8% | 43.3% | 68.8% | 72.8% | 54.5% | 36.2% | 39.7 | 47.7% | 75.5 | 42.1%
CC(=O)Nc1ccc(S(=O)(=O)NC(CCC(=O)Nc2ccc(Cl)cc2)C(=O)O)cc1 (stereo not drawn) | 107% | 102% | 62.1% | 95.8% | 75.7% | 83 |  | 110% | 77.9% | 99.1% | 97.4% | 77.7% | 93.7% | 112% | 107% |  | 94% | 98.4 | 88%
CCCCCCCCCCCCNC(=S)N/N=C/c1ccc(Cl)c(Cl)c1 | 99.8% | 101% | 89.2% | 143% | 94.9% | 101 | 112 | 93.8% | 93.8% | 102% | 100% | 93.9% |  | 119% | 111% | 113 | 99.3% |  | 
